Test results published in PubChem BioAssay (EPA / NIEHS).
Some structures have more than one record in an assay (separate samples or runs), and their calls can disagree. Activity calls are given as the source filed them. How the source made its calls: active means hit-call score of the fitted dose curve at least 0.9, where 1 is the maximum; inactive means score below 0.9.

Tests used:
[1] = ATG_M_32_CIS: Attagene CIS-FACTORIAL HepG2 Assay for M32 Transcription Factor (Internal Marker) (AID 2282949); settings: HepG2 Attagene cis-factorial M32 reporter, mRNA; actives raise or lower the signal;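 further: background control marker of the multiplexed CIS panel rather than a real target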
Summary of the method: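 Using DMSO as baseline, bidirectional curve fits were applied to reporter mRNA signals. These came from transiently transfected HepG2 cells exposed for 24 h, with RNA analysed by RT-PCR, FAM primer extension, HpaI digestion and CE.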

[2] = molecular target: Hypoxia-inducible factor 1-alpha (Homo sapiens) (UniProt Q16665); assay: ATG_HIF1a_CIS: Attagene CIS-FACTORIAL HepG2 Assay for human Hypoxia Inducible Factor 1 (HIF1A) (AID 2282951); settings: HepG2 Attagene cis-factorial HIF1a reporter transcription; actives raise or lower the signal
Sequence of Hypoxia-inducible factor 1-alpha (Homo sapiens) (Q16665 whole entry, looked up): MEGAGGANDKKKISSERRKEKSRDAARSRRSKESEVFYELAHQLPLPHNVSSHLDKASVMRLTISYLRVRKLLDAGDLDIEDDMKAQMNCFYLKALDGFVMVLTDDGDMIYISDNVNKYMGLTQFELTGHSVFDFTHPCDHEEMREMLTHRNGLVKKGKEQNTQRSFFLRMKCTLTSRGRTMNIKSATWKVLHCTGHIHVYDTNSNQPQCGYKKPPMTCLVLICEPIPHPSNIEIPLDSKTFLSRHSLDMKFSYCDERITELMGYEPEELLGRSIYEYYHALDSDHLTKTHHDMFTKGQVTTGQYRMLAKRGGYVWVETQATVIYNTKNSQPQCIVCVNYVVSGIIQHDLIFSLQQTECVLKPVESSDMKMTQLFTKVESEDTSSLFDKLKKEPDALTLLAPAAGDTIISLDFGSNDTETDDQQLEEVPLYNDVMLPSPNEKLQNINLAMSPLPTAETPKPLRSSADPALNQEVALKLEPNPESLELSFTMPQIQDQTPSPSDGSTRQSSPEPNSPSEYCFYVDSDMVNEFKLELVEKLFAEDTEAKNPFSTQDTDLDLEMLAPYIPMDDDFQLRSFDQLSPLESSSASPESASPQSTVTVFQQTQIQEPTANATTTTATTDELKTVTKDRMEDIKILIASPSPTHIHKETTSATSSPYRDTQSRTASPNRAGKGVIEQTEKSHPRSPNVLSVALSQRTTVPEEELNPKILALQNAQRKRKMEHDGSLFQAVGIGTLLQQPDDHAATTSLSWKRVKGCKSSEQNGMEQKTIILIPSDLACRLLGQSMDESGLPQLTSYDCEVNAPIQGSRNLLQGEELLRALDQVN
Summary of the method: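 Measures endogenous transcription-factor activity through cis-regulated reporter mRNA in HepG2. Cells dosed 24 h; transcripts quantified by RT-PCR with 6-FAM-labelled products separated by capillary electrophoresis; DMSO serves as negative control.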

[3] = molecular target: Hepatocyte nuclear factor 6 (Homo sapiens) (UniProt Q9UBC0); assay: ATG_HNF6_CIS: Attagene CIS-FACTORIAL HepG2 Assay for human Hepatocyte Nuclear Factor 6 (HNF6) (AID 2282952); settings: HepG2 Attagene cis-factorial HNF6 reporter transcription; actives raise or lower the signal
Sequence of Hepatocyte nuclear factor 6 (Homo sapiens) (Q9UBC0 whole entry, looked up): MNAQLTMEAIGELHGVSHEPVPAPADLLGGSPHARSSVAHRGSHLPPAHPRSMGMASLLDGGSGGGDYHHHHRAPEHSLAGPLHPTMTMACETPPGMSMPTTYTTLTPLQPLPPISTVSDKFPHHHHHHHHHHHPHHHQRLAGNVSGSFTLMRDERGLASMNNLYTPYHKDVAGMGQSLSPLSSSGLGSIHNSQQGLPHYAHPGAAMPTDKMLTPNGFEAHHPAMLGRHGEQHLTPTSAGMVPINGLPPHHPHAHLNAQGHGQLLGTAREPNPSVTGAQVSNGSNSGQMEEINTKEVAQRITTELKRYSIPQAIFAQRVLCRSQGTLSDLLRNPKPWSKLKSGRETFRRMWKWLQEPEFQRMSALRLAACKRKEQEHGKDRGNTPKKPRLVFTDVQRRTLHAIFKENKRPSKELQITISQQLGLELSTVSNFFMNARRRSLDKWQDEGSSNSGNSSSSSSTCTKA
Summary of the method: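 Endogenous factor activity read in transiently transfected HepG2 via promoter-regulated reporter transcripts. RNA harvested 24 h post-dosing, reverse-transcribed, PCR-amplified, FAM-labelled, HpaI-digested and resolved by capillary electrophoresis; fitted in both directions against DMSO.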

[4] = molecular target: Heat shock factor protein 1 (Homo sapiens) (UniProt Q00613); assay: ATG_HSE_CIS: Attagene CIS-FACTORIAL HepG2 Assay for human Heat Shock Transcription Factor 1 (HSE) (AID 2282953); settings: HepG2 HSE cis-reporter, Attagene RNA transcription; actives raise or lower the signal
Sequence of Heat shock factor protein 1 (Homo sapiens) (Q00613 whole entry, looked up, the tested form may be a part): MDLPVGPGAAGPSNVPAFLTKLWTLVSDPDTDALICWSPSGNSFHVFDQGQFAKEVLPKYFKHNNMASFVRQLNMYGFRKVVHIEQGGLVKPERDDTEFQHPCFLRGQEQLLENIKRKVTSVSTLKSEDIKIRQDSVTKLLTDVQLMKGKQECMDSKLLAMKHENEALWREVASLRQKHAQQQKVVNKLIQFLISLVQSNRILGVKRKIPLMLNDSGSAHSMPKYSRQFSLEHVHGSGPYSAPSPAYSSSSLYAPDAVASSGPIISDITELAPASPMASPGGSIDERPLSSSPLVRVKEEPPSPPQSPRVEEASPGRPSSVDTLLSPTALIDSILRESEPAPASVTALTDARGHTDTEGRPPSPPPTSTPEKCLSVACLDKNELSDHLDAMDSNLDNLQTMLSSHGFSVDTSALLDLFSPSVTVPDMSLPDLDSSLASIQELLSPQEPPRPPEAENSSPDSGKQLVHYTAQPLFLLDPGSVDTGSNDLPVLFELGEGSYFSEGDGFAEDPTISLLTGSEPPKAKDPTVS
Summary of the method: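 Endogenous transcription factor activity captured via cis-promoter reporter units transfected into HepG2; treatment lasted 24 h. Fluorescence intensity of reporter fragments analysed with bidirectional curve fitting, DMSO baseline.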

[5] = ATG_MRE_CIS: Attagene CIS-FACTORIAL HepG2 Assay for human Metal Responsive Element (MRE) (AID 2282954); settings: HepG2 MRE cis-reporter transcription, Attagene multiplex; actives raise or lower the signal
Summary of the method: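 Multiplexed cis-reporter assay in human HepG2 liver cells, 24 h incubation with test chemical. Reporter transcripts measured by RT-PCR and capillary electrophoresis; values from bidirectional curve fitting versus DMSO.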

[6] = ATG_PBREM_CIS: Attagene CIS-FACTORIAL HepG2 Assay for human Phenobarbital-responsive Enhancer Module (PBREM) (AID 2282955); settings: HepG2 PBREM cis-reporter, Attagene multiplexed transcription; actives raise or lower the signal
Summary of the method: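 Fluorescence of labelled reporter cDNA fragments, resolved by capillary electrophoresis, gives mRNA induction in transfected HepG2 cells treated for 24 h; DMSO serves as negative control and baseline.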

[7] = molecular target: Paired box protein Pax-6 (Homo sapiens) (UniProt P26367); assay: ATG_Pax6_CIS: Attagene CIS-FACTORIAL HepG2 Assay for human Paired Box 6 (PAX6) (AID 2282956); settings: HepG2 CIS-FACTORIAL PAX6 reporter transcription, RNA readout; actives raise or lower the signal
Sequence of Paired box protein Pax-6 (Homo sapiens) (P26367 whole entry, looked up): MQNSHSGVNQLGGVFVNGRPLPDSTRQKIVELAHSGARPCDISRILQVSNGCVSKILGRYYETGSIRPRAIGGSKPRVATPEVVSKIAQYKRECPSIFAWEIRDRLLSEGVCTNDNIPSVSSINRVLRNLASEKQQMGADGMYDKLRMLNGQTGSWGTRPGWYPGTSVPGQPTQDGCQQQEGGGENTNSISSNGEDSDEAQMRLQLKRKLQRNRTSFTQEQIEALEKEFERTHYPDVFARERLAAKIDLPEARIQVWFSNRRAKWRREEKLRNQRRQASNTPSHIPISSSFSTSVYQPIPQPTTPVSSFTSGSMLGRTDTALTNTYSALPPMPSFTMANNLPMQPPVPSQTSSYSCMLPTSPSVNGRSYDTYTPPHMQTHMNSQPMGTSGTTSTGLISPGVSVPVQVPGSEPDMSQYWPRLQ
Summary of the method: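 Read-out is reporter transcript level, measured by RT-PCR with fluorescent primer extension and capillary electrophoresis after 24 h dosing of transfected HepG2 cells. Activity in either direction fitted relative to DMSO control.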

[8] = ATG_PXRE_CIS: Attagene CIS-FACTORIAL HepG2 Assay for human Pregnane X Receptor Element (PXRE) (AID 2282957); settings: HepG2 Attagene CIS-FACTORIAL PXRE reporter, mRNA; actives raise or lower the signal
Summary of the method: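 Reporter transcripts under endogenous PXR-responsive cis-regulation quantified from total RNA of transfected HepG2 cells 24 h post-dosing, via RT-PCR with fluorescent primer extension and capillary electrophoresis. Gain or loss of signal fitted against DMSO baseline.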

[9] = ATG_PPRE_CIS: Attagene CIS-FACTORIAL HepG2 Assay for human Peroxisome Proliferator-activated Response Element (PPRE) (AID 2282958); settings: HepG2 PPRE cis-element reporter, Attagene transcription factor profiling; actives raise or lower the signal
Summary of the method: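 Cells are first transfected transiently with the multiplexed reporter library, then dosed for 24 h. Total RNA is reverse-transcribed, amplified, fluorescently end-labeled and HpaI-cut before capillary electrophoresis; activity is fitted bidirectionally against DMSO controls.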

[10] = ATG_RORE_CIS: Attagene CIS-FACTORIAL HepG2 Assay for human RAR-related Orphan Receptor Element (RORE) (AID 2282959); settings: HepG2 Attagene cis-factorial RORE reporter, mRNA; actives raise or lower the signal
Summary of the method: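 Cells were HepG2 carrying transfected cis-regulated reporter constructs, dosed for 24 hours. Total RNA was reverse-transcribed and reporter cDNA amplified, fluorescently labeled and sized by capillary electrophoresis. Activity was fitted bidirectionally relative to DMSO.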

[11] = ATG_Sox_CIS: Attagene CIS-FACTORIAL HepG2 Assay for human SRY-box transcription factor (SOX) (AID 2282960); settings: HepG2 Attagene cis-factorial SOX reporter, mRNA; actives raise or lower the signal
Summary of the method: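 Transient MRTU transfection of HepG2; 24 h compound incubation; TriZol RNA, oligo(dT) RT, PCR, 6-FAM primer extension, HpaI cut, CE. Bidirectional fit, DMSO = baseline.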

[12] = molecular target: Transcription factor Sp1 (Homo sapiens) (UniProt P08047); assay: ATG_Sp1_CIS: Attagene CIS-FACTORIAL HepG2 Assay for human Specificity Protein 1 (Sp1) (AID 2282961); settings: HepG2 Sp1 cis-reporter transcription, actives raise or lower the signal
Sequence of Transcription factor Sp1 (Homo sapiens) (P08047 whole entry, looked up): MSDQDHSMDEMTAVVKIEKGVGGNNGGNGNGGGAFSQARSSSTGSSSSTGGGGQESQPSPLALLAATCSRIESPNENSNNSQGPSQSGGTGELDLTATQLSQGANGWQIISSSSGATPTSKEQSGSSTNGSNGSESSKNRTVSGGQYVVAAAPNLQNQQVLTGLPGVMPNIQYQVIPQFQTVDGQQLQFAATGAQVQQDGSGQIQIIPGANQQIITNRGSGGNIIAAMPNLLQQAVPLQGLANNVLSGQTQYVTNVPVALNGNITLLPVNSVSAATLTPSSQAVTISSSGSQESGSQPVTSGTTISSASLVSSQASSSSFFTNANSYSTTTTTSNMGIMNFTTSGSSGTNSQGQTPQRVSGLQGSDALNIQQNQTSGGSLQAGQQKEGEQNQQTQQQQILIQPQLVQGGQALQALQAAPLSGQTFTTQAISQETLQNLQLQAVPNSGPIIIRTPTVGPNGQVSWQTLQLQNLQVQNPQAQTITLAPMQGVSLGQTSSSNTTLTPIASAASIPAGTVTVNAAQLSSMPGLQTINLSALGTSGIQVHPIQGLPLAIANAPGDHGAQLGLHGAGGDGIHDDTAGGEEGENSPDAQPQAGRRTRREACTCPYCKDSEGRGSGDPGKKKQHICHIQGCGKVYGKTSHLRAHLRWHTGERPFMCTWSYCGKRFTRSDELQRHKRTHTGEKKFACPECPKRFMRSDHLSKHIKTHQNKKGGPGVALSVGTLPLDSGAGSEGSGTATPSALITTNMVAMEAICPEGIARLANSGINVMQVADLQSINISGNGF
Summary of the method: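 Endogenous Sp1 activity was gauged in human liver HepG2 cells bearing transfected reporter units under a cis-regulating promoter. After 24 h dosing, reporter mRNA was quantified by RT-PCR with capillary electrophoresis, and activity fitted bidirectionally versus DMSO.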

[13] = ATG_SREBP_CIS: Attagene CIS-FACTORIAL HepG2 Assay for human Sterol Regulatory Element Binding (SREBP) (AID 2282962); settings: HepG2 Attagene cis-factorial SREBP reporter, mRNA; actives raise or lower the signal
Summary of the method: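 Endogenous SREBP activity read as cis-element-driven reporter transcript in transiently transfected HepG2, 24 h post-dosing; quantified via RT-PCR plus capillary electrophoresis of fluorescent fragments. Gain or loss of signal fitted relative to DMSO baseline.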

[14] = molecular target: Signal transducer and activator of transcription 3 (Homo sapiens) (UniProt P40763); assay: ATG_STAT3_CIS: Attagene CIS-FACTORIAL HepG2 Assay for human Signal Transducer and Activator of Transcription 3 (STAT3) (AID 2282963); settings: HepG2, Attagene cis-factorial STAT3 reporter transcription; actives raise or lower the signal
Sequence of Signal transducer and activator of transcription 3 (Homo sapiens) (P40763 whole entry, looked up): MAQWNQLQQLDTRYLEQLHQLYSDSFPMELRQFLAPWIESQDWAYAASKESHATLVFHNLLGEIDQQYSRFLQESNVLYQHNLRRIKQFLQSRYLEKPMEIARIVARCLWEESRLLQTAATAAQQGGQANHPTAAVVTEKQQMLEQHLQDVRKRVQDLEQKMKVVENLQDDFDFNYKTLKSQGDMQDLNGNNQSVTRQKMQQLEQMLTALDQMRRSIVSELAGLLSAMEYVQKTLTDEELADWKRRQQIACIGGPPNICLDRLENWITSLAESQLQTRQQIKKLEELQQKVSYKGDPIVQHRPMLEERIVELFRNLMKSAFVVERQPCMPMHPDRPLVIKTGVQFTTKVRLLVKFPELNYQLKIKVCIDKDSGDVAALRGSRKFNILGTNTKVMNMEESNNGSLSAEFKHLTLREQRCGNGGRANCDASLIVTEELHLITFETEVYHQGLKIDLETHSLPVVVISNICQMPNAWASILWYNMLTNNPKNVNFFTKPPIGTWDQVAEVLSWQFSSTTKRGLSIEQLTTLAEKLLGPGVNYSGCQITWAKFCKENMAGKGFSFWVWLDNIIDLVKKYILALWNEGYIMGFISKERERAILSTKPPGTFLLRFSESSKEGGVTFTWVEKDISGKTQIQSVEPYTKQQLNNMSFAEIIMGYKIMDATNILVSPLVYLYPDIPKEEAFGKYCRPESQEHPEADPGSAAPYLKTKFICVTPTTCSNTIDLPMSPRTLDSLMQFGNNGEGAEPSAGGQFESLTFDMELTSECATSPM
Summary of the method: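 Cis-factorial format: endogenous transcription factors in HepG2 drive transfected reporter units. After 24 h treatment, reporter RNA was reverse-transcribed, amplified, FAM-labelled and HpaI-digested before CE analysis; activity scored in both directions against DMSO.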

[15] = ATG_TA_CIS: Attagene CIS-FACTORIAL HepG2 Assay for human TA Basal Promoter (AID 2282964); settings: HepG2 Attagene CIS-factorial TA basal promoter reporter; actives raise or lower the signal
Summary of the method: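 Fluorescence from labelled RT-PCR reporter fragments, separated by capillary electrophoresis, gives the signal. Cells: HepG2 transiently carrying multiple reporter units, 24 h chemical dosing. Gain or loss relative to DMSO.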

[16] = ATG_TCF_b_cat_CIS: Attagene CIS-FACTORIAL HepG2 Assay for human T-Cell-Factor with beta-catenin (TCF/b-cat) (AID 2282965); settings: HepG2 TCF/beta-catenin cis-reporter transcription, actives raise or lower the signal
Summary of the method: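 Endogenous TCF/LEF activity read as reporter transcript level via RT-PCR and capillary electrophoresis fluorescence in transfected HepG2, 24 h exposure; gain or loss of signal fitted against DMSO controls.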

[17] = ATG_TAL_CIS: Attagene CIS-FACTORIAL HepG2 Assay for human TAL Basal Promoter (AID 2282966); settings: HepG2 Attagene cis-factorial TAL promoter reporter; actives raise or lower the signal;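 further: background control endpoint measuring basal TAL promoter reporter mRNA not a specific factor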
Summary of the method: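 Background-control endpoint: basal TAL promoter reporter transcripts in transiently transfected HepG2, measured 24 h after dosing. Read-out by RT-PCR with fluorescent primer extension and capillary electrophoresis; gain or loss of signal fitted relative to DMSO.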

[18] = ATG_TGFb_CIS: Attagene CIS-FACTORIAL HepG2 Assay for human Transforming Growth Factor (TGF) (AID 2282967); settings: HepG2 Attagene CIS TGFb reporter, mRNA transcription; actives raise or lower the signal
Summary of the method: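 Bidirectional fitting relative to DMSO gave the endpoint. Underlying data: reporter mRNA from HepG2 cells carrying transiently transfected cis-regulated reporter constructs, harvested 24 h after dosing and analyzed by RT-PCR and capillary electrophoresis.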

[19] = ATG_VDRE_CIS: Attagene CIS-FACTORIAL HepG2 Assay for human Vitamin D Receptor Element (VDRE) (AID 2282968); settings: HepG2 VDRE cis-reporter transcription, actives raise or lower the signal
Summary of the method: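 Measures endogenous factor activity through cis-element-driven reporter transcripts in transiently transfected HepG2. Cells are treated 24 h; reporter mRNA is quantified by RT-PCR and capillary electrophoresis; fitting is bidirectional.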

With CCOC(=O)CCN(SN(C)C(=O)Oc1cccc2c1OC(C)(C)C2)C(C)C the outcome [1] was “inactive”, the outcome [2] was “inactive” and the outcome [3] was “inactive”. For the same compound, the AC50 [4] was 184 µM (active), the AC50 [5] was 142 µM (active) and the outcome [6] was “inactive”. The outcome [7] was “inactive”, the AC50 [8] was 26.5 µM (active) and the outcome [9] was “inactive”. For the same compound, the outcome [10] was “inactive”, the outcome [11] was “inactive” and the outcome [12] was “inactive”. For the same compound, the AC50 [13] was 100 µM (active), the outcome [14] was “inactive” and the outcome [15] was “inactive”. The outcome [16] was “inactive”, the outcome [17] was “inactive” and the outcome [18] was “inactive”.
In the case of O=NN1CCOCC1, the outcome [1] is reported as “inactive”, the outcome [2] is reported as “inactive” and the outcome [3] is reported as “inactive”. The outcome [4] was “inactive”, the outcome [5] was “inactive” and the outcome [7] was “inactive”. The outcome [9] was “inactive”, the outcome [10] was “inactive” and the outcome [11] was “inactive”. For the same compound, the outcome [12] was “inactive”, the outcome [13] was “inactive” and the outcome [14] was “inactive”. For the same compound, the outcome [15] was “inactive”, the outcome [16] was “inactive” and the outcome [17] was “inactive”. For the same compound, the outcome [18] was “inactive” and the outcome [19] was “inactive”.
For OCCN(CCO)CCO, the outcome [1] was “inactive”, the outcome [2] was “inactive” and the outcome [3] was “inactive”. For the same compound, the outcome [5] was “inactive”, the outcome [6] was “inactive” and the outcome [7] was “inactive”. The outcome [8] was “inactive”, the outcome [11] was “inactive” and the outcome [12] was “inactive”. The outcome [13] was “inactive”, the outcome [14] was “inactive” and the outcome [15] was “inactive”. The outcome [16] was “inactive”, the outcome [17] was “inactive” and the outcome [18] was “inactive”.
With COc1ccc(N)cc1 the outcome [1] was “inactive”, the AC50 [2] was 181 µM (active) and the outcome [2] was “inactive”. The outcome [3] was “inactive”, the outcome [4] was “inactive” and the outcome [5] was “inactive”. The outcome [7] was “inactive”, the outcome [8] was “inactive” and the outcome [9] was “inactive”. For the same compound, the outcome [10] was “inactive”, the outcome [11] was “inactive” and the outcome [12] was “inactive”. For the same compound, the outcome [13] was “inactive”, the outcome [14] was “inactive” and the outcome [15] was “inactive”. The outcome [16] was “inactive”, the outcome [17] was “inactive” and the outcome [18] was “inactive”.
For Cc1cc(Cl)ccc1N, the outcome [1] was “inactive”, the outcome [2] was “inactive” and the outcome [3] was “inactive”. The outcome [5] was “inactive”, the outcome [6] was “inactive” and the outcome [7] was “inactive”. For the same compound, the AC50 [8] was 32.8 µM (active), the outcome [8] was “inactive” and the outcome [9] was “inactive”. For the same compound, the outcome [10] was “inactive”, the outcome [11] was “inactive” and the outcome [12] was “inactive”. The outcome [13] was “inactive”, the outcome [14] was “inactive” and the outcome [15] was “inactive”. The outcome [16] was “inactive”, the outcome [17] was “inactive” and the outcome [18] was “inactive”.
In the case of CCN(N=O)C(N)=O, the outcome [1] is reported as “inactive”, the outcome [2] is reported as “inactive” and the outcome [3] is reported as “inactive”. The outcome [4] was “inactive”, the outcome [5] was “inactive” and the outcome [9] was “inactive”. For the same compound, the outcome [10] was “inactive”, the outcome [11] was “inactive” and the outcome [12] was “inactive”. For the same compound, the outcome [13] was “inactive”, the outcome [14] was “inactive” and the outcome [15] was “inactive”. For the same compound, the outcome [16] was “inactive”, the outcome [17] was “inactive” and the outcome [18] was “inactive”. For the same compound, the outcome [19] was “inactive”.
In the case of N#Cc1ccccc1N, the outcome [1] is reported as “inactive”, the outcome [2] is reported as “inactive” and the outcome [3] is reported as “inactive”. For the same compound, the outcome [4] was “inactive”, the outcome [5] was “inactive” and the outcome [6] was “inactive”. For the same compound, the AC50 [8] was 39.4 µM (active), the outcome [9] was “inactive” and the outcome [10] was “inactive”. For the same compound, the outcome [11] was “inactive”, the outcome [12] was “inactive” and the outcome [13] was “inactive”. The outcome [14] was “inactive”, the outcome [15] was “inactive” and the outcome [16] was “inactive”. For the same compound, the outcome [17] was “inactive”, the outcome [18] was “inactive” and the outcome [19] was “inactive”.
